# Compound activity (PubChem BioAssay)
# The entries come from a sample that favours hits as a whole.
# Cycloheximide cs = Cycloheximide Counterscreen for Small Molecule Inhibitors of Shiga Toxin. cell reporter, cycloheximide protein synthesis inhibition counterscreen. max response, %. 300,000 compounds, 12% hits; in the data active means max response mostly above about 13%, no sharp cut-off; inactive means mostly below about 14%; further: read at 38.3 µM for the half of the compounds with a filed dose; 0% is about no effect
# LmPK inh = qHTS Assay for Inhibitors of Leishmania Mexicana Pyruvate Kinase (LmPK) | purified LmPK, Kinase-Glo ATP luminescence, 1 h | Potency, µM (top dose mostly 57.5 µM), for inactives: at the highest dose activity change, negative = inhibition, actives largely listed as inhibitors | Q27686 | 290,000 compounds, 0.37% hits; further: potency means the concentration at half of the fitted maximal effect; on the % scale 0 is the no-effect control and ±100 the full control effect
# Target sequence (Q27686 whole entry, looked up): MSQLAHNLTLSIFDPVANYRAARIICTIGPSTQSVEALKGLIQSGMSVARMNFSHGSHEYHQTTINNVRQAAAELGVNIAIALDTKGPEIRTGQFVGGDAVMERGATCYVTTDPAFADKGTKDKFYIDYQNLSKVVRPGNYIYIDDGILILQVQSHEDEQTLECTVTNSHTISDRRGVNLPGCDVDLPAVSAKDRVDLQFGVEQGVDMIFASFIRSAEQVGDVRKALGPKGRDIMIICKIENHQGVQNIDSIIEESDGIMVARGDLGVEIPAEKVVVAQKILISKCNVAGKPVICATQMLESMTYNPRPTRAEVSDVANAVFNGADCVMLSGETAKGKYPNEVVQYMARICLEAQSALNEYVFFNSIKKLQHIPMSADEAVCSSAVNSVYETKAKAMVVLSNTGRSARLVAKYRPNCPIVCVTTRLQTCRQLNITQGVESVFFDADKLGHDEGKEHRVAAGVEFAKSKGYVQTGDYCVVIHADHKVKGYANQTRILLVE
#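 Screened at intermediate enzyme activity to detect both inhibitors and activators: LmPK at 0.1 nM, with a 0.5 nM enzyme column as activation reference. PEP 0.5 mM, ADP 0.1 mM; ATP detected by luminescence after 1 h.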
# TbPYK inhibitor = qHTS of Trypanosoma Brucei Inhibitors. pyruvate kinase (Trypanosoma brucei), Q57TT1. TbPYK enzyme, Kinase-Glo Plus ATP luminescence, 45 min. Potency, µM (series often up to 76.8 µM), for inactives: at the top dose activity, negative = inhibition, most hits filed as inhibitors. 410,000 compounds, 0.12% hits; further: potency means the concentration at half of the fitted maximal effect; on the % scale 0 is the no-effect control and ±100 the full control effect; nearly all actives have a fitted effect of over 50% in size
#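 Quantitative HTS: titrated library compounds versus trypanosomal pyruvate kinase in TEA buffer (pH 7.2) containing KCl, MgCl2, BSA and Tween-20. Reactions were initiated with ADP, 130 uM final. Kinase-Glo Plus luminescence was read after 45 min at RT.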
# FBPA Giardia inh = qHTS Assay for Inhibitors of Fructose-1,6-bisphosphate Aldolase from Giardia Lamblia; purified Giardia FBPA; Potency, µM (doses to about 59.6 µM), for the others: at the highest dose activity, negative = inhibition, most hits filed as inhibitors; 290,000 compounds, 0.71% hits; AID 2451, 2010; further: potency means the concentration at half of the fitted maximal effect; on the % scale 0 is the no-effect control and ±100 the full control effect; nearly all actives have a fitted effect of over 55% in size
#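 40 nM FBPA preincubated 10 min at RT with compound (up to 57.5 uM final), then substrate plus GAPDH/TPI/NAD/arsenate coupling and diaphorase/resazurin added. Fluorescence read after 20 min at RT, 525/598 nm.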
# Sm TGR block = qHTS Assay for the Inhibitors of Schistosoma Mansoni Peroxiredoxins; Schistosoma mansoni thioredoxin glutathione reductase (TGR), Q962Y6; purified TGR, DTNB reduction, TNB absorbance 405 nm; Potency, µM (doses to about 114 µM), for the others: at the top dose activity change, negative = inhibition, usual class: inhibitors; 360,000 compounds, 3% hits; AID 485364, 2010; further: potency means the concentration at half of the fitted maximal effect; on the % scale 0 is the no-effect control and ±100 the full control effect; nearly all actives have a fitted effect of over 60% in size
#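 TGR 20 nM + NADPH 100 uM (dispensed conc.), cpd preinc 15 min RT; start with NADPH (500 uM addition) then DTNB (15 mM addition). Kinetic TNB absorbance, 405 nm filter. Four-parameter Hill fit across titration.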
# Shiga toxin inh = A qHTS for Small Molecule Inhibitors of Shiga Toxin | inhibition, % at 38.7 µM | 290,000 compounds, 9.2% hits | Vero cells, Shiga toxin protein synthesis inhibition reporter; in the data active means inhibition mostly above about 28%, no sharp cut-off; inactive means mostly below about 43%; further: 0% is about no effect
# The depositor's hits bear a star; ? = inconclusive; . = no result given; + = active, no number; [ ] = remark or other dose. Unless noted, the call rests on the fitted dose curve; in most records, active means well fitted curve in the direction sought with a large enough effect; inconclusive means small, poorly fitted or top-dose-only effect, or another doubt; inactive means no such curve, though single readings can be large; an effect the other way counts as inactive or inconclusive.
SMILES,Cycloheximide cs,LmPK inh,TbPYK inhibitor,FBPA Giardia inh,Sm TGR block,Shiga toxin inh
COc1cc2c(cc1OC)[C@@H]1C(=O)c3ccc4c(c3O[C@@H]1CO2)C=CC(C)(C)O4,.,.,.,-5%,.,.
Cc1cc(C)nc(Nc2nc3ccccc3[nH]2)n1,29*,2%,-8%,-5%,-2%,90*
C=Cc1ccc(N=Cc2c(O)ccc3ccccc23)cc1,16,0%,2%,14µM*,63µM*,14
Cc1[nH]c2ccccc2c1/C=N/NC(=O)Nc1ccccc1,28*,8%,1%,-1%,6%,+
Cc1ccc(NC(=O)C2CCN(C(=O)[C@@H]3Cc4ccccc4CN3)CC2)cc1,24*,5%,-2%,-12%,-14%,63*
CC1CCN(C(=O)CNC(=O)Cc2ccccc2)CC1,23*,0%,-6%,1%,1%,30*
COc1ccc(CCC(=O)Nc2ncc(C)s2)cc1OC,7,1%,1%,5%,21%,-5
Cc1ccc(-n2ncc3c(NCCO)ncnc32)cc1Cl,.,.,-11%,.,4%,.
Cc1ccc(C(=O)NCCc2ccccc2)cc1,-2,-13%,-3%,2%,-8%,-2
Cc1ccc(NC(=O)c2ccc3c(c2)OCCO3)cc1S(=O)(=O)Nc1cccc(Cl)c1,45*,2%,-10%,-8%,-12%,88*
Cc1cccc(OCCOc2ccccc2C=C(C#N)C#N)c1,19*,0%,-8%,-5%,2.5µM*,17
COc1ccc(OC)c(NC(=O)c2cc(-c3ccc(Cl)s3)nc3ccccc23)c1,.,.,0%,.,1%,.
O=C(CNc1ccccc1N1CCCC1=O)Nc1cc(C(F)(F)F)ccc1-n1cncn1,.,.,-2%,.,2%,.
CC(C)C(=O)N1CCN(c2nc(-c3ccc(Cl)cc3)cs2)CC1,-2,-1%,-4%,-20%,32µM*,32
O=C(Nc1sc2c(c1C(=O)O)CCC2)c1ccccc1,41*,-22%,-13%,-26%,-4%,143*
CCc1nc2c(oc3ccccc32)c(=O)[nH]1,22*,-7%,-5%,2%,-1%,35
C#CCCc1ccccc1/C=[N+](/C)[O-],.,.,1%,.,11µM*,.
CN(CC(=O)O/N=C(\N)c1ccccn1)S(=O)(=O)c1cc(Cl)ccc1Cl,-2,-3%,-14%,4%,2%,-14
CCOCCCn1c(SCc2nc3ccccc3s2)nc2ccccc2c1=O,87*,0%,-11%,17%,6%,101*
Clc1ccc(CN2CCC(c3ccccc3)CC2)cc1,-1,6%,-6%,0%,2%,18
COc1ccccc1CNC(=O)CCc1ccccc1,8,-5%,9%,21%,3%,5
Cc1cccc(C(=O)NNC(=O)c2ccccc2O)c1,39*,-1%,3%,?,17%,38*
NCC(=O)N[C@@H](CCCN=C(N)N)C(=O)NCC(=O)N[C@@H](CC(=O)O)C(=O)N[C@@H](CO)C(=O)O,-4,.,.,-2%,.,16
CCN1C(=O)[C@H]2[C@@H](c3ccc(-c4ccc(F)cc4)cc3)N[C@@](C)(C(=O)OC)[C@H]2C1=O,.,.,-5%,.,.,.
CC(CCC(=O)O)C1CCC2C3C(=O)CC4CC(=O)CC[C@@]4(C)C3CC(=O)[C@]12C (some centres not stated),.,.,.,1%,.,.
SMILES,Cycloheximide cs,LmPK inh,TbPYK inhibitor,FBPA Giardia inh,Sm TGR block,Shiga toxin inh
NC(=O)c1ccc(-c2nnn(CC(=O)N(C3CCCC3)C3CCS(=O)(=O)C3)n2)cc1 (configuration not stated),.,.,1%,.,-2%,.
CCOC(=O)/C(C#N)=C/c1ccc(N2CCN(C)CC2)cc1,29*,6%,6%,8%,-13%,23
CC(C)(C)OC(=O)N1CC=C2C(C#N)=C(N)C(C#N)(C#N)[C@H](c3cccnc3)[C@H]2C1,8,3%,3%,?,35µM*,2
COc1cc(C(C)=O)ccc1OCC(=O)NCc1ccccc1CN1CCCC1,.,.,6%,.,.,.
CCCNC(=O)Nc1ccc(C(F)(F)F)cc1,18*,-3%,-9%,-8%,4%,43*
O=C(NCC1CCN(C(=O)c2c(F)c(F)c(F)c(F)c2F)CC1)c1c(F)c(F)c(F)c(F)c1F,11,-3%,-1%,.,-9%,-16
O=C(O)CCn1cc(/C=C2\SC(=S)NC2=O)c(-c2ccccc2)n1,-1,-15%,-5%,9%,-9%,-12
Cc1c(Cl)cccc1N1C(=O)CC(N(O)c2ccccc2)C1=O (configuration not stated),8,8%,1%,0%,13µM*,6
CCOC(=O)CC(=O)CSc1nc2c(cc1C#N)CCCCCC2,-2,-10%,12%,-1%,-2%,13
O=C(N[C@@H](Cc1ccc(O)cc1)C(=O)O)c1cccnc1,-3,-3%,-1%,5%,50µM*,11
CCC(=O)NCCCC[C@H](NC(=O)OCc1ccccc1)C(=O)Nc1ccc2c(C)cc(=O)oc2c1,-3,.,.,1%,.,-5
CN(C)CC(CCC(CN(C)C)C(=O)c1ccccc1)C(=O)c1ccccc1 (configuration not stated),-8,0%,-4%,-12%,2µM*,-23
Cc1nc(-c2ccccc2Cl)sc1C(=O)/C=C/N(C)C,24*,0%,1%,-1%,0%,64
CCN(CC)S(=O)(=O)c1ccc2c(c1)N(CC(=O)Nc1ccccc1F)C(=O)C1CCCN21 (configuration not stated),.,.,2%,.,-20%,.
COc1ccc(N2CC(C(=O)Nc3ccccc3-c3nc(-c4ccc(C)cc4)no3)CC2=O)cc1 (configuration not stated),.,.,4%,.,0%,.
O=C1CCCN1CCCNc1ncnc2c1cnn2-c1ccc(Cl)cc1,28*,0%,2%,-4%,6%,29*
O=c1c(-c2ccc(O)cc2)coc2cc(O[C@@H]3O[C@H](CO)[C@@H](O)[C@H](O)[C@H]3O)cc(O)c12,27*,.,.,-3%,.,61*
CCO[C@H](c1cc(OC)cc([N+](=O)[O-])c1OC)[C@H](C)/C=C\CC(=O)OC,.,.,.,2%[12.9 µM],.,.
CCOc1ccc(N2C(=O)CC(N3CCN(c4ccc(Cl)cc4)CC3)C2=O)cc1 (configuration not stated),2,1%,-13%,3%,3.2µM*,-18
COc1ccc(CCNS(=O)(=O)c2ccc(-n3cnnn3)cc2)cc1OC,-4,-5%,-1%,-2%,-2%,-4
CC(Cc1cccnc1)NC(=O)c1cc(COc2c(F)cccc2F)on1 (configuration not stated),0,-2%,2%,.,0%,16
CC(C)Cn1c(=O)c2ccccc2n2c(CCC(=O)N3CCN(c4ccccc4)CC3)nnc12,.,.,6%,.,4%,.
O=S(Cc1ccc(Cl)cc1)c1ccccc1 (configuration not stated),.,.,5%,.,.,.
